The source of these data is ChEMBL document CHEMBL3433997, “St. Jude Leishmania screening dataset” (2016).

By inhibition is commonly meant the relative decrease from the control value, in per cent.

What all share (format): functional
The target in assay [1] is Solute carrier family 2, facilitated glucose transporter member 1 (Homo sapiens) (UniProt P11166). Description: ST_JUDE_LEISH: Cytotoxicity at 2uM final concentration against transgenic Leishmania Mexicana promastigotes LmGLUT1 that are glucose transport deficient and complemented with the human glucose transporter GLUT1. Activity is measured by DNA content using SYBR green in vitro.

Assay [2] has as its target Hexose transporter 1 (Plasmodium falciparum) (UniProt O97467). As to the kind of experiment: ST_JUDE_LEISH: Cytotoxicity at 2uM final concentration against transgenic Leishmania Mexicana promastigotes LmPfHT that are glucose transport deficient and complemented with the Plasmodium falciparum hexose transporter. Activity is measured by DNA content using SYBR green in vitro.

Assay [3] deals with Glucose transporter (Leishmania mexicana) (UniProt O61059). As to the kind of experiment: ST_JUDE_LEISH: Cytotoxicity at 2uM final concentration against transgenic Leishmania Mexicana promastigotes LmGT2 that are glucose transport deficient and complemented with the L. Mexicana glucose transporter 2. Activity is measured by DNA content using SYBR green in vitro.

“And” between values parts separate entries of the source, which are not always exact repeats. Equal values may be shown once.

Sequence of Solute carrier family 2, facilitated glucose transporter member 1 (Homo sapiens) (P11166 whole entry): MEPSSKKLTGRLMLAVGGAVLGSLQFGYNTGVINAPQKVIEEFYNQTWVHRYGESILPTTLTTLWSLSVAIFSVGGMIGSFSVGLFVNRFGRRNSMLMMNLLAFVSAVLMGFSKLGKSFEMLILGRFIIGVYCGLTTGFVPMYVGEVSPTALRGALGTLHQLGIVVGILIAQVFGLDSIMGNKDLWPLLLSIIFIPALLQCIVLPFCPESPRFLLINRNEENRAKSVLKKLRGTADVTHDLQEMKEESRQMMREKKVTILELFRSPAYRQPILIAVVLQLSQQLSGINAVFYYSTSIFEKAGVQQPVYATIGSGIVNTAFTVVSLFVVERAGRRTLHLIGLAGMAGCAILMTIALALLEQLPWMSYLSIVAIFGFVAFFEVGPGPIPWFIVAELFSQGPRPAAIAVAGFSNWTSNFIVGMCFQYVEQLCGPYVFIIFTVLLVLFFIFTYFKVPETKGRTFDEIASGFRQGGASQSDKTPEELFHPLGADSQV

For `O=C(c1ccccc1)C1CC1CN1CC=C(c2c[nH]c3ccccc23)CC1` (stereo not given), the inhibition came to 2.08% in assay [1], 0.92% in assay [2] and 8.35% in assay [3].

For the compound `CN1C(=O)[C@H](NC(=O)[C@@H](Cc2ccccc2)NC(=S)Nc2ccccc2)N=C(c2ccccc2)c2ccccc21`, the inhibition in assay [1] came to 1.25%; in assay [2] it was 0.57%; in assay [3], 1.74%.

In the case of `CCOC(=O)c1ccc(CC(C)NCC(O)c2cccc(C(F)(F)F)c2)cc1` (stereo not given), the inhibition in assay [1] was -2.26%; in assay [2], -1.71%; in assay [3], -0.87%.

`Cc1cc(N(C)C2CCN(C)CC2)nc(Nc2ccc(Cl)cc2)n1`: the figures for the inhibition in assay [1], in assay [2] and in assay [3] were 2.63%, -2.68% and -0.95%, respectively.

For the compound `CN(c1cc(NC(=O)c2ccc(F)cc2)ccn1)C1CCN(Cc2ccc(C#N)cc2)CC1`, the inhibition in assay [1] is 2.42%; in assay [2], 2.29%; in assay [3], 4.46%.

With `COc1cc(CC(C)NCC(O)c2cccc(C(F)(F)F)c2)ccc1OCc1ccccc1` (stereo not given), the inhibition in assay [1] was 4.94%; in assay [2], 4.6%; in assay [3], 3.99%.

For `Brc1cnc(NC2=NCCN2)c(Br)c1`, the inhibition in assay [1] amounted to 2.63%; in assay [2] it was 3.41%; in assay [3], 3.27%.

`CO[C@@H]1C[C@@H](C(=O)Nc2ccccc2)N(c2ccc(C#N)c3ccccc23)C1`: the results for the inhibition in assay [1], in assay [2] and in assay [3] were 4.31%, 5.45% and 3.78%, respectively.

As for `O=C(/C=C/c1ccc(Cl)c(Cl)c1)N1CCC(CN2CCC(c3c[nH]c4cc5c(cc34)OCO5)CC2)CC1`, the inhibition is 5.54% in assay [1], 4.93% in assay [2] and 3.71% in assay [3].

In the case of `COC(=O)c1ccc(CC(C)NCC(O)c2ccc(Cl)c(Cl)c2)cc1` (stereo not given), the inhibition in assay [1] came to 6.46%; in assay [2], 3.9%; in assay [3], 5.96%.

On to `COC(=O)c1sccc1NC(=S)NC1CCC(CN2CCC(c3c[nH]c4ccccc34)CC2)CC1` (stereo not given), for which the inhibition in assay [1] was 4.17% and 2.22%; in assay [2], 3.81% and 3.47%; in assay [3], 0.42% and 1.38%.

With `Cc1c(C(=O)N[C@@H](C)c2ccccc2)c2cc(O)c(Br)cc2n1C1CCCCC1`, the inhibition in assay [1] worked out at 2.84%; in assay [2] it was 2.43%; in assay [3] it was 3.33%.

In the case of `CCC1(C)CC(CCNCc2ccccc2O)(c2ccc(C)cc2)CCO1` (stereo not given), the inhibition in assay [1] is -0.22%; in assay [2], -2.9%; in assay [3] it was -0.15%.

As for `CC(C)CNCc1ccc(-c2cccc(CN(C(=O)Nc3ccccc3)C3CCN(Cc4ccccc4)CC3)c2)cc1`, the results for the inhibition in assay [1], in assay [2] and in assay [3] were 0.61%, -0.02% and -1.04%, respectively.

For `CCCCCc1cc(O)c2c(c1)OC(C)(C)CC2C1=CCN(Cc2cccnc2)CC1` (stereo not given), the inhibition is -0.46% in assay [1], 1.05% in assay [2] and 0.25% in assay [3].

With `CC(=O)N(Cc1cccc(-c2ccc(CNCCc3ccccc3)cc2)c1)C1CCN(Cc2ccccc2)CC1`, the inhibition is 4.3% in assay [1], 5.39% in assay [2] and 2.97% in assay [3].

For `CC(C)CNCc1cccc(-c2cccc(CN(C(=O)c3cccs3)C3CCN(Cc4ccccc4)CC3)c2)c1`, the inhibition in assay [1] worked out at 11.3%; in assay [2] it was 7.75%; in assay [3], 6.04%.

For the compound `O=C(/C=C/c1c(Cl)cccc1Cl)NC1CCC(CN2CCC(c3c[nH]c4ccccc34)CC2)CC1` (stereo not given), the inhibition in assay [1] was 5.03% and 4.85%; in assay [2], 12.9% and 2.55%; in assay [3], 6.66% and 4.94%.

`CC[C@H]1CN2CC[C@H]1C[C@@H]2[C@@H](O)c1cc(Cl)nc2ccc(OC)cc12`: the values for the inhibition in assay [1], in assay [2] and in assay [3] were 11%, 8.14% and 8.37%, respectively.

Take `OC(CNC1CCCCCC1)c1ccc(Cl)c(Cl)c1` (stereo not given): the values for the inhibition in assay [1], in assay [2] and in assay [3] were -0.7%, 0.32% and -0.87%, respectively.

`C#CCN1CCC2=C(C1)c1c(O)cc(C(C)CCCc3ccc(F)cc3)cc1OC2(C)C` (stereo not given): the inhibition in assay [1] came out at 1.13%; in assay [2], 0.61%; in assay [3], 0.09%.

With `C=C[C@H]1CN2CC[C@@H]1C[C@H]2[C@H](O)c1cc(-c2ccc(F)cc2)nc2ccc(OC)cc12`, the results for the inhibition in assay [1], in assay [2] and in assay [3] were 6.56%, 4.6% and 3.68%, respectively.

For the compound `O=C(/C=C/c1ccc(Cl)cc1)NC1CCC(CN2CCC(c3c[nH]c4ccccc34)CC2)CC1` (stereo not given), the inhibition in assay [1] is 0.07% and -1.03%; in assay [2], 0.24% and -2.23%; in assay [3], -1.22% and 2.14%.

Consider `CC[C@H]1CN2CC[C@H]1C[C@H]2[C@H](O)c1cc(N2CCCC2)nc2ccc(OC)cc12`, for which the inhibition was -0.2% in assay [1], -1.79% in assay [2] and 0.03% in assay [3].

With `O=C(Nc1ccc(CN2CCC(c3c[nH]c4ccc(O)cc34)CC2)cc1)c1ccc(-c2ccccc2)cc1`, the inhibition is 5.73% in assay [1], 3.85% in assay [2] and 5.18% in assay [3].

On to `CC(=O)C1(c2ccccc2)CCN(CCC2(c3ccc(Cl)c(Cl)c3)CN(C(=O)c3cccc(Cl)c3)CCO2)CC1` (stereo not given), for which the inhibition in assay [1] was -0.25%; in assay [2], -2.92%; in assay [3], -1.43%.

As for `Cc1cccc2c(C3CCN(CC4CCC(NC(=O)/C=C/c5ccc(Cl)c(Cl)c5)CC4)CC3)c[nH]c12` (stereo not given), the inhibition turned out to be 10.9% in assay [1], 9.79% in assay [2] and 8.09% in assay [3].

As to `CCCc1c(C(=O)NC2CCC(CN3CCC(c4c[nH]c5ccccc45)CC3)CC2)cnn1-c1ccc(Cl)cc1` (stereo not given), the inhibition in assay [1] is -0.47%; in assay [2] it was -1.46%; in assay [3], -1.49%.

As for `FC(F)(F)c1ccc(NC(=S)NC2CCC(CN3CCC(c4c[nH]c5ccccc45)CC3)CC2)cc1` (stereo not given), the inhibition was 13.2% and 1.58% in assay [1]; 12.7% and 6.46% in assay [2]; 3.66% and 2.93% in assay [3].

As to `O=C(Nc1ccccc1Cl)NC1CCC(CN2CCC(c3c[nH]c4ccccc34)CC2)CC1` (stereo not given), the inhibition in assay [1] was 4.02% and 5.1%; in assay [2], 3.83% and 5.22%; in assay [3] it was -1.83% and 3.04%.

Take `CC[C@H]1CN2CC[C@@H]1C[C@H]2[C@H](O)c1cc(-c2cccnc2)nc2ccc(OC)cc12`: the inhibition in assay [1] turned out to be 4.01%; in assay [2], 4.01%; in assay [3] it was 4.02%.

With `Oc1ccc(CN2CCN(CCOC(c3ccccc3)c3ccc(Cl)cc3)CC2)cc1Cl` (stereo not given), the inhibition in assay [1] was 5.8%; in assay [2] it was 1.85%; in assay [3] it was -3.12%.

Take `CC[C@H]1CN2CC[C@H]1C[C@H]2[C@H](O)c1cc(-c2cccc(C)c2)nc2ccc(OC)cc12`: the inhibition in assay [1] was found to be 3.99%; in assay [2] it was 2.64%; in assay [3], 4.03%.

As to `COc1cccc(CCNC(C)Cc2ccc(OCCCCOc3ccccc3)cc2)c1` (stereo not given), the inhibition stood at 95% in assay [1], 96.3% in assay [2] and 101% in assay [3].

In the case of `CC[C@H]1CN2CC[C@@H]1C[C@H]2[C@H](O)c1cc(-c2ccccc2)nc2ccc(O)cc12`, the inhibition worked out at 5.97% in assay [1], 5.53% in assay [2] and 2.83% in assay [3].
